Screening results from PubChem.
Compounds with a hit are over-represented: about 7.5% of the library has one in this group of screens.
FMDV inh: blocks foot and mouth disease virus. AID 1159524. Potency, µM (series often up to 57.9 µM), for the others: at the highest dose activity change, negative = inhibition, most hits filed as inhibitors. 1.2% of 410,000 active. FMDV antiviral cell-based qHTS; calls by dose curve; tested in HEK293T cells; also: read-out not given here; potency is read from the fitted curve at half-maximal effect; nearly all actives have a fitted effect of over 45% in size
HCV inh: blocks hepatitis C virus. 3.4% of 340,000 active. Huh7.5.1 HCVcc-Cre infection, luciferase reporter, 44 h. AID 651820. Potency, µM (top dose mostly 41.8 µM), for inactives: at the highest dose activity change, negative = inhibition, actives largely listed as inhibitors; also: potency is read from the fitted curve at half-maximal effect
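A cell-based infection assay in which seeded cells (1,000 per well) receive test compound after 4 h, are inoculated with HCVcc-Cre at approximately 0.5 moi, and are incubated 44 h before luminescence detection.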
Vaccinia Venus: inhibitors of vaccinia virus (Venus reporter); Vaccinia virus Venus reporter expression, fluorescence; Potency, µM (series often up to 36.5 µM), without a hit: at the top dose activity change, negative = inhibition, hits mostly inhibitors; 0.46% of 330,000 active; AID 720580; calls by dose curve; tested in A549 cells; also: potency is read from the fitted curve at half-maximal effect; nearly all actives have a fitted effect of over 30% in size
HCMV inh: inhibitors of human cytomegalovirus; 4.5% of 410,000 active; activity change, negative = inhibition, % at 57.5 µM; HFF cells, HCMV-luciferase reporter, 72 h; active compounds read low; in the data active = activity change below about -60%; inconclusive = no clear call, values can overlap the other calls; inactive = above about -39%
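Two-dose cell screen: HFF monolayers treated with compounds and infected with luciferase-expressing HCMV at 1 PFU/cell, 72 h at 37C, then lysed for luciferase measurement.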
Vaccinia mCherry: inhibitors of vaccinia virus infection (mCherry reporter signal) | Vaccinia virus mCherry reporter infection, fluorescence | Potency, µM (highest dose often 36.5 µM), for inactives: at the highest dose activity change, negative = inhibition, hits mostly inhibitors | 0.63% of 310,000 active | AID 720579; calls by dose curve; tested in A549 cells; also: potency is read from the fitted curve at half-maximal effect; nearly all actives have a fitted effect of over 35% in size
Giardia FBPA inh: inhibitors of Giardia lamblia fructose-1,6-bisphosphate aldolase; purified Giardia FBPA; 0.71% of 290,000 active; A8B2U2; Potency, µM (doses to about 59.6 µM), inactives show at the top dose activity, negative = inhibition, hits mostly inhibitors; AID 2451; also: potency is read from the fitted curve at half-maximal effect; nearly all actives have a fitted effect of over 55% in size
Target sequence (A8B2U2 whole entry, looked up): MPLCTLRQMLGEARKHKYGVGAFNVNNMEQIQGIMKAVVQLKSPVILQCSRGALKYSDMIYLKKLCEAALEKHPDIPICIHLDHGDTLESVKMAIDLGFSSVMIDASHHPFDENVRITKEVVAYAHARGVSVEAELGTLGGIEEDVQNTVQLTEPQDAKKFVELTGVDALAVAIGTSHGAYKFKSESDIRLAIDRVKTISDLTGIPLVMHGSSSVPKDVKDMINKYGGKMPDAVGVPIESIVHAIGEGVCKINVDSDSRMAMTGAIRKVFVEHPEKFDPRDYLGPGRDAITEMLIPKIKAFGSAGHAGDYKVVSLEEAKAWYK
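40 nM FBPA preincubated 10 min at RT with compound (up to 57.5 uM final), then substrate plus GAPDH/TPI/NAD/arsenate coupling and diaphorase/resazurin added. Fluorescence read after 20 min at RT, 525/598 nm.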
An asterisk follows results filed as active; i = inactive; u = inconclusive; x = no result given; ! = a repeat was not active; [ ] = remark or other dose. Unless noted, calls follow the shape of the dose curve; as a rule, active = well fitted curve in the direction sought with a large enough effect; inconclusive = small, poorly fitted or top-dose-only effect, or another doubt; inactive = no such curve, though single readings can be large; an effect the other way counts as inactive or inconclusive. % is scaled to controls: 0 for no effect and ±100 for the full control effect.

SMILES	FMDV inh	HCV inh	Vaccinia Venus	HCMV inh	Vaccinia mCherry	Giardia FBPA inh
COc1ccc(NS(=O)(=O)c2cc(OC)ccc2OC)cc1	69.6%	-17.6%	-8.8%	-16.7	i	x
COc1ccc(Nc2oc(COc3ccc(OC)cc3)nc2C#N)cc1	0.0%	u	x	-69.7*	x	-12.6%
CCN(CC)CCCNC(=O)C1CCN(S(=O)(=O)CC)CC1	-7.2%	x	-6.1%	3.2	-11.7%	x
CCCCN(C(=O)Cn1ncc(Cl)c(Cl)c1=O)c1c(N)n(CC(C)C)c(=O)[nH]c1=O	-19.5%	2.8%	5.8%	x	-8.3%	6.7%
CN(C)c1cccc(C(=O)Nc2nc3ccccc3[nH]2)c1	-51.2%	-21.5%	-23.6%	26.1	-29.6%	-2.3%
O=C(Sc1cccc2cccnc12)c1ccc(F)cc1	x	x	x	-100.1*	x	u
CC1=CC(=C2C(=O)c3ccccc3C2=O)C=C(C)N1C	24.4%	11.3%	-20.3%	15.6	-21.8%	-6.1%
COc1ccc(/C=C/C(=O)c2ccc(OC)cc2OC)c(OC)c1	1.8%	u	6.9%	-76.5*	3.5%	-5.0%
O=C(CSc1nccn1C1CCCC1)Nc1ccc(C(F)(F)F)cc1	-24.1%	x	-18.7%	-62.6*	-17.4%	x
CCOC(=O)c1c(NC(=O)CCN2CCOCC2)sc2c1CC(C)(C)OC2	-23.8%	u	-9.1%	2.6	-20.1%	0.8%
CC(C)(C)c1ccc(NC(=O)N2CCN(c3ccc([N+](=O)[O-])cn3)CC2)cc1	22.4µM*	u	-12.5%	-93.8*	i	-19.8%
Cc1cnc(C(=O)OCC(=O)N2C(C)CCCC2C)cn1 (stereo not given)	-1.7%	8.8%	x	-10.3	x	x
Cc1cc(O)c(C)c(O)c1/C=N/NC(=O)c1cccnc1	35.6%	12.6µM*	-23.3%	-96.5*	u	-24.5%
CCOc1ccccc1NC(=O)CSc1ccc(-c2sc(C)nc2C)nn1	25.1µM*	u	-27.7%	u	u	x
CN1CCN(C2Cc3cc(Cl)ccc3Sc3cc(F)ccc32)CC1 (stereo not given)	u	u	u	-77.5*	-19.5%	x
O=C(NCc1ccncc1)C(=O)NCC1OCCN1S(=O)(=O)c1cc(F)ccc1F (stereo not given)	-4.8%	20.8%	-5.8%	21.2	-13.9%	x
O=C1/C(=C\c2cc(Br)cc(Br)c2O)SC(=S)N1Cc1ccccc1	u	u	55.8%	x	7.6%	-13.2%
O=C(Nc1nc2c(s1)CCCC2)c1ccc(S(=O)(=O)N2CCCc3ccccc32)cc1	u	u	-26.1%	-85.3*	i	4.4%
Cc1ccc(O)c(NC(=S)NC(=O)/C=C/c2ccco2)c1	16.9%	-5.4%	-13.0%	-11.4	-19.3%	-9.1%
COc1ccc(C(=O)NCCC2=CCCCC2)cc1	12.6µM*	5.9%	-17.3%	-4.0	-11.8%	-0.1%
C=CCS(=O)(=O)N1CCCC(Cc2ccccc2C)(C(=O)OCC)C1 (stereo not given)	-0.3%	-5.7%	x	u	x	-13.1%
Cc1cc(-n2c(C)cc(C(=S)N3CCOCC3)c2C)ccc1Br	u	u	-14.1%	-65.6*	u	13.0%
O=C(Nc1ccc2oc(-c3ccncc3)nc2c1)c1ccc([N+](=O)[O-])o1	8.0%	10µM*	u	-102.0*	10µM*	-3.5%
CCCc1cc(=O)[nH]c(SCC(=O)c2ccc3c(c2)NC(=O)CO3)n1	-27.6%	-6.1%	-9.1%	18.0	u	0.9%
N#Cc1cc2cc3c(cc2nc1SCC(=O)N1CCOCC1)OCCO3	u	4.0%	11.7%	-61.1*	-1.9%	x
SMILES	FMDV inh	HCV inh	Vaccinia Venus	HCMV inh	Vaccinia mCherry	Giardia FBPA inh
COc1ccccc1CCN=C(N)NS(=O)(=O)c1ccc(C)c(C)c1	6.2%	u	-14.5%	x	-19.3%	2.7%
O=C(CSc1ncccc1C(=O)O)Nc1ccc2c(c1)OCCO2	-15.4%	12.3%	-5.3%	16.1	-1.7%	-2.2%
C[N+]1(C)CCC(OC(=O)C(O)(c2ccccc2)C2CCCC2)C1 (stereo not given)	-4.2%	-4.4%	-2.4%	-89.5*	-21.2%	x
NC(CO)C(=O)NNCc1ccc(O)c(O)c1O (stereo not given)	-16.4%	-0.6%[8.37 µM]	-19.5%	u	-5.4%	7.92µM*
CCn1nc(C)c(/C=N/NC(=O)c2ccc3c(c2)c(C)c(C)n3Cc2ccccc2)c1C	u	10µM*	u	-34.7	-8.3%	6.0%
CCN(CC)CCOc1ccc(/C(=C(/Cl)c2ccccc2)c2ccccc2)cc1	u	7.94µM*	-28.1%	-70.5*!	-19.8%	15.1%
Cn1ccc2c(OCC(=O)Nc3cc(C(F)(F)F)ccc3Cl)cccc2c1=O	u	x	-15.3%	-29.3	-19.3%	x
CC(=O)Nc1ccc(N/C(N)=N/c2nc(C)cc(C)n2)cc1	-23.7%	-7.4%	-4.7%	39.9	1.6%	0.1%
CC(C)(C)c1cc(CCC(=O)NNC(=O)c2ccncc2)cc(C(C)(C)C)c1O	28.6%	u	x	-2.5	x	x
CCOC(=O)c1c(C)[nH]c(C)c1S(=O)(=O)N1CCCC(C(=O)N2CCN(c3cc(C)ccc3C)CC2)C1 (stereo not given)	u	x	-18.1%	-0.3	-25.4%	x
Cc1ccc(NC(=O)C2CCN(S(=O)(=O)c3ccc4c(c3)OCCCO4)CC2)nc1	u	u	-17.6%	-63.0*	-5.1%	x
O=C(OCc1cn([C@H]2CN(Cc3cccs3)[C@@H](c3ccc(Cl)cc3)C[C@@H]2O)nn1)c1ccccc1	-13.8%	x	-7.8%	6.3	-0.5%	x
C/C(=N\Nc1nc2ccccc2[nH]1)c1ccc([N+](=O)[O-])cc1	-19.2%	10µM*	-7.7%	-18.1	i	0.3%
Cc1c(/C=C/C(=O)c2ccc(C(C)C)cc2)cnn1C	-1.2%	31.6µM*	-14.0%	-87.1*	-11.0%	-29.5%
O=C(CNC(=O)c1ccco1)N=Nc1c(O)[nH]c2ccc([N+](=O)[O-])cc12	0.2%	-3.9%	1.6%	30.5	-5.8%	-24.5%
Cc1c(CCC(=O)O)c(=O)oc2cc3occ(-c4ccc(F)cc4)c3cc12	-3.2%	-14.9%	-16.2%	-12.3	i	9.6%
Brc1ccc(CSc2nnc(-c3cccnc3)o2)cc1	-12.2%	0.2%	-12.9%	-68.3*	-7.2%	1.9%
COC(=O)c1c(C)[nH]c(C(=O)OCC(=O)c2ccc(C)s2)c1C	36.8%	11.2µM*	-0.4%	51.6	-3.8%	x
CC(C)NC(=O)Nc1ccc2c(c1)C(=O)N([C@H](C)CO)C[C@@H](C)[C@@H](CN(C)C(=O)NC1CCCCC1)O2	-1.9%	-24.2%	-2.1%	17.0	-18.1%	x
O=C(NCCc1ccccc1)C(c1cccs1)N(C(=O)CCl)c1ccc(Cl)cc1 (stereo not given)	35.5µM*	u	u	-99.5*	u	-0.8%
